Inhibition data for 5 compounds are collected here from PubChem BioAssay AID463215 (Sanford-Burnham Center for Chemical Genomics, 2010).

By inhibition is commonly meant the relative decrease from the control value, in per cent.

Among all 4,600 compounds or so, about 2,900 (63%) were called active. So high a share suggests a set chosen from earlier hits. This is one part of a sample in which actives are shown more often than they occur.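 Rule for the calls: active = inhibition of yeast growth at or above a set limit in either of two replicates at 10 µM; inactive = the rest.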

The nature of this assay: growth inhibitors of wild-type TIM10 yeast, confirmation, counter-screen for tim10-1 synthetic lethality project, single concentration, luminescence, S. cerevisiae (AID 463215).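 Note: isogenic wild-type TIM10 control yeast grown in succinate dextrose medium; 0% = yeast with DMSO and 100% = medium wells lacking yeast.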 As to conditions: S. cerevisiae tim10 strain growth, BacTiter-Glo luminescence, 24 h; at 10 µM; active compounds read high.
`O=C1NC(=O)N(c2ccccc2)C(=O)/C1=C/c1ccc([N+](=O)[O-])s1`: the inhibition is 40% (active).

Consider `C/C(=N/O)c1ccc2ccc3ccccc3c2c1`, for which the inhibition is 42.5% (active).

Consider `Cc1cc2ccccn2c1C(C[N+](=O)[O-])c1c(F)cccc1Cl` (stereo not given), for which the inhibition was 36.1% (active).

Regarding `Cc1ccc(-c2nc3ccccc3c(=O)n2-c2ccc(Br)cn2)cc1`, the inhibition is 46.5% (active).

With `COc1cccc(N2C(=O)NC(=O)/C(=C\c3ccc([N+](=O)[O-])s3)C2=O)c1`, the inhibition was 39.2% (active).
